# Measured values published in PubChem BioAssay (EPA / NIEHS).
# Calls of active or inactive are those of the source. How the source made its calls: active means hit-call score of the fitted dose curve at least 0.9, where 1 is the maximum; inactive means score below 0.9.
# Read-out: not listed separately
# Assay: CEETOX_H295R_PROG: CeeTox H295R High-throughput Steroidogenesis Assay for Progesterone (PROG) (AID 2283442);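 on AC50: human H295R adrenal cells primed with 10 µM forskolin before dosing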
# Settings: actives raise or lower the signal
# Outline: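 H295R adrenal cells prestimulated 48 h with 10 uM forskolin, then exposed 48 h to test chemical in 0.1% DMSO. Progesterone in medium quantified by HPLC-MS/MS after MTBE extraction; viability checked by MTT in same wells.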
# Chain of Fatty acid synthase (Homo sapiens) (P49327 whole entry, looked up): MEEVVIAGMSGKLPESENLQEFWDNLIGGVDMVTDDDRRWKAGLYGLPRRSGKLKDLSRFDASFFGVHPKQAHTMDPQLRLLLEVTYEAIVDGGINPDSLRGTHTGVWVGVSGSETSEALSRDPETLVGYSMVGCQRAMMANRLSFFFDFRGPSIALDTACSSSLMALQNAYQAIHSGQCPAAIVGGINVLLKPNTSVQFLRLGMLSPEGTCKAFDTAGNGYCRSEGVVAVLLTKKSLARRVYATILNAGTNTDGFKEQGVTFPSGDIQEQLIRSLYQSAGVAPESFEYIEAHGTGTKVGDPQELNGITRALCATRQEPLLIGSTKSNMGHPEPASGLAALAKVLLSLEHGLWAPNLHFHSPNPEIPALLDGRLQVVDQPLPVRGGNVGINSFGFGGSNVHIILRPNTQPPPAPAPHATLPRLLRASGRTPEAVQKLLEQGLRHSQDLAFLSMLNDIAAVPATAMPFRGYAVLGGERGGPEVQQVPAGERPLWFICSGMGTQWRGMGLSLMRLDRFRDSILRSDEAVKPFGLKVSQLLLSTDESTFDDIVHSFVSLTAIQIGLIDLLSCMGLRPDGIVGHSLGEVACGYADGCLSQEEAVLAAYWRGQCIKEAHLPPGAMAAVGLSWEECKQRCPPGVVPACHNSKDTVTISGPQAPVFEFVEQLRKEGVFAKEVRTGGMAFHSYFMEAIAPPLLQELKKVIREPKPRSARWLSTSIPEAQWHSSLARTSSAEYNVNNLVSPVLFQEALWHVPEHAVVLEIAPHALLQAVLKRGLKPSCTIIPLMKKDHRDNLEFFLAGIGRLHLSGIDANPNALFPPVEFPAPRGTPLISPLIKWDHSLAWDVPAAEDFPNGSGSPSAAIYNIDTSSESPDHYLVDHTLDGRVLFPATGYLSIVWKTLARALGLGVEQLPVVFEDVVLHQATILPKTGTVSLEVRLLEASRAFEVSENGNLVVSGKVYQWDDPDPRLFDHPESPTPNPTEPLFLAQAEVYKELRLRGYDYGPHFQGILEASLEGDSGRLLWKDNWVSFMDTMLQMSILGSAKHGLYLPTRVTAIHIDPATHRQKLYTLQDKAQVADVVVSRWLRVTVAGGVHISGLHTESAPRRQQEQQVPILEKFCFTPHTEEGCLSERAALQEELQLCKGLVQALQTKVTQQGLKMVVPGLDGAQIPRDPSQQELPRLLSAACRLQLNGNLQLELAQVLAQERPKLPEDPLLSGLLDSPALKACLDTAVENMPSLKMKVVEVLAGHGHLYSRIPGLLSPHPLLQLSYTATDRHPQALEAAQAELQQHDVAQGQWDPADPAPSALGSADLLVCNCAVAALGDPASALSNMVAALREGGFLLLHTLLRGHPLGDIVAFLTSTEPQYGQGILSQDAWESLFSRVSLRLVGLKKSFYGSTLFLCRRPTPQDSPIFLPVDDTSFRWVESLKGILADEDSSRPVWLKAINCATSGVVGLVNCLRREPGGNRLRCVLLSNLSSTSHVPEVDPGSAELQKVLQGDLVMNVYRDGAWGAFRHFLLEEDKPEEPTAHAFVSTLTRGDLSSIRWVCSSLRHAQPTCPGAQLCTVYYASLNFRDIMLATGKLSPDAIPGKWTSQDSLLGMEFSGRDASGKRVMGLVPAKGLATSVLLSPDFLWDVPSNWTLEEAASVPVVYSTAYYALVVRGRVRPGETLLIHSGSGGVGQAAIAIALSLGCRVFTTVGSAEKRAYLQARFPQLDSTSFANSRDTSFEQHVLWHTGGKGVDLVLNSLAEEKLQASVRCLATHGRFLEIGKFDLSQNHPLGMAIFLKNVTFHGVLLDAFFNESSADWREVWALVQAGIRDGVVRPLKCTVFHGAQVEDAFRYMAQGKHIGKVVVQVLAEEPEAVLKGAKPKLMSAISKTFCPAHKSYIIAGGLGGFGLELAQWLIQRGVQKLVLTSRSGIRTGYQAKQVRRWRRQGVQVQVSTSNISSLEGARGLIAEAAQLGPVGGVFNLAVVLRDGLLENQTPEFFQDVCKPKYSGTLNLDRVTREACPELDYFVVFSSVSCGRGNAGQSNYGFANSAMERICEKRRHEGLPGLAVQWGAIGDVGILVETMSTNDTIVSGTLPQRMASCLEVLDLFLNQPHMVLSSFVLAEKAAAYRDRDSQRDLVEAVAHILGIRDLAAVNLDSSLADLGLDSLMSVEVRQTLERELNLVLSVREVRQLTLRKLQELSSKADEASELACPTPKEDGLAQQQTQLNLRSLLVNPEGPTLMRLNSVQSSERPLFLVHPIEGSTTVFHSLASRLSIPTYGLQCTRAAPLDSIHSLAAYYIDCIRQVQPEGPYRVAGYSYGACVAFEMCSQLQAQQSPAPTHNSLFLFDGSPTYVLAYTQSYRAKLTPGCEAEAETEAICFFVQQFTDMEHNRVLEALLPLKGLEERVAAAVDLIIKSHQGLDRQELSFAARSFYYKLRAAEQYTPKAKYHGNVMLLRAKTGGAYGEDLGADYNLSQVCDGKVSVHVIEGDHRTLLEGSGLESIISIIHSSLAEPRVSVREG
Structure (SMILES),outcome,AC50
CNC(=O)Oc1cccc2c1OC(C)(C)C2,inactive,
CCCCCOC(=O)c1ccccc1C(=O)OCCCCC,inactive,
CC(C)N(Cc1ccccc1)C(=O)C(C)(C)C,inactive,
COP(=S)(OC)SCN1C(=O)c2ccccc2C1=O,inactive,
CC(C)(O)c1cnn2c(-c3ccc(F)c(-c4c(F)cccc4C#N)c3)cnc2n1,,0.251 µM (active)
Nc1ccc(Oc2ccc(N)cc2)cc1,,9.14 µM (active)
Nc1ccc(Cl)cc1N,,1.89 µM (active)
Oc1ccc2ccc3cccc4ccc1c2c34,inactive,
Cn1cc(-c2ccccc2)c(=O)c(-c2cccc(C(F)(F)F)c2)c1,inactive,
Cc1cc(N=Nc2ccccc2C)ccc1N,,2.5 µM (active)
C[C@]12C=CC3=C4CCC(=O)C=C4CC[C@H]3[C@@H]1CC[C@@H]2O,,0.0975 µM (active)
O=C(Nc1ccccc1)c1ccccc1I,,7.28 µM (active)
CC(C)(C)C(O)(CCc1ccc(Cl)cc1)Cn1cncn1 (stereo unspecified),,0.121 µM (active)
CCOc1cccc(C2(N3CCN(c4ccccc4)CC3)CCC(C)CC2)c1 (stereo unspecified),,35.5 µM (active)
CCCCCCCCCCCCCN1CC(C)OC(C)C1 (stereo unspecified),,8.46 µM (active)
CCC(C)c1ccc(O)cc1 (stereo unspecified),inactive,
N#CC(Br)(Br)C(N)=O,,50 µM (active)
c1ccc(NNc2ccccc2)cc1,inactive,
Nc1ccc(N=Nc2ccccc2)cc1,,75.6 µM (active)
Cc1ccc(N)c(N)c1,inactive,
O=P(OCCCl)(OCCCl)OCCCl,inactive,
O=C(Oc1ccc(Br)cc1)N1CCN2CCC1CC2,,1.3 µM (active)
Nc1ccc(Cc2ccc(N)cc2)cc1,,3.84 µM (active)
Cc1ccc(N=C=O)cc1N=C=O,inactive,
Cc1cccc(N)c1N,,15.4 µM (active)
[As]#[In],inactive,
O=[N+]([O-])c1ccc(Oc2ccc(Cl)cc2Cl)cc1,inactive,

# Read-out: Tumor necrosis factor receptor superfamily member 6 (Homo sapiens) (UniProt P25445)
# Assay: LTEA_HepaRG_FAS: Life Technologies and Expression Analysis (LTEA) Assay for Fas cell surface death receptor (FAS) using HepaRG (AID 2283447)
# Settings: mRNA level, 48 h; actives raise or lower the signal
# Outline: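 Differentiated HepaRG cells in serum-free induction medium were exposed 48 h to 8 half-log concentrations up to 100 uM in 0.5% DMSO, in duplicate. FAS mRNA was measured by qRT-PCR normalised to ACTB, GAPDH and POLR2A; bidirectional fit versus DMSO.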
Structure (SMILES),outcome,AC50
CNC(=O)Oc1cccc2c1OC(C)(C)C2,inactive,
CCCCCOC(=O)c1ccccc1C(=O)OCCCCC,inactive,
CC(C)N(Cc1ccccc1)C(=O)C(C)(C)C,inactive,
COP(=S)(OC)SCN1C(=O)c2ccccc2C1=O,inactive,
CC(C)(O)c1cnn2c(-c3ccc(F)c(-c4c(F)cccc4C#N)c3)cnc2n1,inactive,
Nc1ccc(Oc2ccc(N)cc2)cc1,inactive,
Nc1ccc(Cl)cc1N,,13.3 µM (active)
Oc1ccc2ccc3cccc4ccc1c2c34,inactive,
Cn1cc(-c2ccccc2)c(=O)c(-c2cccc(C(F)(F)F)c2)c1,inactive,
Cc1cc(N=Nc2ccccc2C)ccc1N,,3.37 µM (active)
C[C@]12C=CC3=C4CCC(=O)C=C4CC[C@H]3[C@@H]1CC[C@@H]2O,inactive,
O=C(Nc1ccccc1)c1ccccc1I,inactive,
CC(C)(C)C(O)(CCc1ccc(Cl)cc1)Cn1cncn1 (stereo unspecified),inactive,
CCOc1cccc(C2(N3CCN(c4ccccc4)CC3)CCC(C)CC2)c1 (stereo unspecified),inactive,
CCCCCCCCCCCCCN1CC(C)OC(C)C1 (stereo unspecified),inactive,
CCC(C)c1ccc(O)cc1 (stereo unspecified),inactive,
N#CC(Br)(Br)C(N)=O,inactive,
c1ccc(NNc2ccccc2)cc1,inactive,
Nc1ccc(N=Nc2ccccc2)cc1,,13 µM (active)
Cc1ccc(N)c(N)c1,inactive,
O=P(OCCCl)(OCCCl)OCCCl,inactive,
O=C(Oc1ccc(Br)cc1)N1CCN2CCC1CC2,inactive,
Nc1ccc(Cc2ccc(N)cc2)cc1,inactive,
Cc1ccc(N=C=O)cc1N=C=O,inactive,
Cc1cccc(N)c1N,inactive,
[As]#[In],inactive,
O=[N+]([O-])c1ccc(Oc2ccc(Cl)cc2Cl)cc1,inactive,

# Read-out: Fatty acid synthase (Homo sapiens) (UniProt P49327)
# Assay: LTEA_HepaRG_FASN: Life Technologies and Expression Analysis (LTEA) Assay for Fatty Acid Synthase (FASN) using HepaRG (AID 2283448);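 on AC50: differentiated human HepaRG liver cells in serum-free induction medium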
# Settings: mRNA level, 48 h; actives raise or lower the signal
# Outline: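 In human HepaRG cultures, 48 h chemical exposure (up to 100 uM, 0.5% DMSO) preceded TaqMan qRT-PCR of FASN.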
Structure (SMILES),outcome,AC50
CNC(=O)Oc1cccc2c1OC(C)(C)C2,inactive,
CCCCCOC(=O)c1ccccc1C(=O)OCCCCC,inactive,
CC(C)N(Cc1ccccc1)C(=O)C(C)(C)C,inactive,
COP(=S)(OC)SCN1C(=O)c2ccccc2C1=O,inactive,
CC(C)(O)c1cnn2c(-c3ccc(F)c(-c4c(F)cccc4C#N)c3)cnc2n1,inactive,
Nc1ccc(Oc2ccc(N)cc2)cc1,inactive,
Nc1ccc(Cl)cc1N,,37.9 µM (active)
Oc1ccc2ccc3cccc4ccc1c2c34,inactive,
Cn1cc(-c2ccccc2)c(=O)c(-c2cccc(C(F)(F)F)c2)c1,,9.92 µM (active)
Cc1cc(N=Nc2ccccc2C)ccc1N,,2.9 µM (active)
C[C@]12C=CC3=C4CCC(=O)C=C4CC[C@H]3[C@@H]1CC[C@@H]2O,,61 µM (active)
O=C(Nc1ccccc1)c1ccccc1I,,13.2 µM (active)
CC(C)(C)C(O)(CCc1ccc(Cl)cc1)Cn1cncn1 (stereo unspecified),,3.08 µM (active)
CCOc1cccc(C2(N3CCN(c4ccccc4)CC3)CCC(C)CC2)c1 (stereo unspecified),inactive,
CCCCCCCCCCCCCN1CC(C)OC(C)C1 (stereo unspecified),inactive,
CCC(C)c1ccc(O)cc1 (stereo unspecified),inactive,
N#CC(Br)(Br)C(N)=O,inactive,
c1ccc(NNc2ccccc2)cc1,inactive,
Nc1ccc(N=Nc2ccccc2)cc1,,21.6 µM (active)
Cc1ccc(N)c(N)c1,inactive,
O=P(OCCCl)(OCCCl)OCCCl,inactive,
O=C(Oc1ccc(Br)cc1)N1CCN2CCC1CC2,,75.9 µM (active)
Nc1ccc(Cc2ccc(N)cc2)cc1,inactive,
Cc1ccc(N=C=O)cc1N=C=O,,15.9 µM (active)
Cc1cccc(N)c1N,,33.4 µM (active)
[As]#[In],inactive,
O=[N+]([O-])c1ccc(Oc2ccc(Cl)cc2Cl)cc1,,50 µM (active)
